Source: PubChem BioAssay (NCATS)
Inconclusive results are not listed. The source made the active and inactive calls. The call rests on the fitted dose curve; in most records, active means well fitted activation curve with a large enough effect; inconclusive means small, poorly fitted or top-dose-only effect; inactive means flat fitted curve, though single readings scatter.

molecular target: Cellular tumor antigen p53 (Homo sapiens) (UniProt P04637); assay: Primary qHTS for small molecule compounds that upregulate eGFP-tagged delta133p53alpha (in C-terminal) cells. (AID 2060324); conditions: NCI-H358 delta133p53alpha-eGFP (C-terminal tag), GFP fluorescence imaging, 24 h; series mostly up to 57.5 µM; GFP increase (activation): at the top concentration;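 on GFP increase (activation): 0% = DMSO wells and 100% = 57.5 µM 5-azacytidine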
Source text: Assay Development and Screening Technology
National Center for Advancing Translational Sciences (NCATS),
National Institute of Health (NIH), Rockville, Maryland
Cellular senescence (CS) is one of the hallmarks of aging and age-related diseases. Senescent cells are characterized by an irreversible growth arrest, an increase in senescence-associated beta-galactosidase (SA-beta-gal) activity and p16INK4a expression, an activation of the DNA damage response pathways, and the emergence of a senescence-associated secretory phenotype (SASP).
Delta133p53alpha, a human/primate-specific p53 protein isoform, delays or inhibits the induction of CS and SASP in various types of human cells, including progeria-derived fibroblasts, primary normal astrocytes, and CD8+ T lymphocytes. Induction of delta133p53alpha with small molecule compounds may provide therapeutic opportunities for inhibition of senescence/SASP-associated pathologies in progeria syndromes, astrocyte-mediated neuroprotection in neurodegenerative diseases, and possibly prevention and treatment of a wider range of senescence- and aging-associated diseases.
Here we report the development and validation of a cell-based quantitative high throughput screening (qHTS) assay in 1,536-well format. This qHTS assay uses the NCI-H358 cell line with doxycycline-inducible expression of enhanced green fluorescent protein (eGFP)-tagged delta133p53alpha, which allows efficient and highly quantitative measurement of the protein levels.
PROTOCOL TABLE (as described by Inglese J, Shamu CE and Guy RK. 2007)
SEQUENCE No. (e.g., 1, 2, 3, etc.); […] (e.g., Cells, Incubation, Reagent, etc.); VALUE; DESCRIPTION.
1; Cells; 4uL; 800 doxycycline treated cells / well in doxycycline-free media, 1536-well black, clear-bottom low base Aurora microplates.
2; Compounds; 23 nL; Kalypsis pin tool (Wako) equipped with 1536-well pin heads, 5-azacytidine positive control.
3; Incubation; 24 hr; 37C, 5% CO2; 95% relative humidity.
4; Aspiration; 1x; BioTek EL406 washer dispenser (Agilent).
5; Fixing; 3.5% paraformaldehyde, BioTek EL406 washer dispenser (Agilent).
6; Washing; 1x PBS; BioTek EL406 washer dispenser (Agilent).
7; Nuclei staining; 1:1000 dilution of Hoechst 33342 (Thermofisher), BioTek EL406 washer dispenser (Agilent).
8; Incubation; 20 min; in the dark at room temperature.
9; Washing; 2x, 1x PBS (ThermoFisher), BioTek EL406 washer dispenser (Agilent).
10; Reagent; 10 uL; 1x PBS per well, sealed with clear adhesive tape.
11; Detection; Fluorescence, Acumen eX3 laser scanning cytometer (STP Labtech), GFP filters […].
NOTES (numbers refer to sequence numbers above).
1. NCI-H358 cells expressing eGFP-tagged delta133p53alpha were grown in T75 culture flasks and treated with doxycycline for 24h, at 10 ng/ml for eGFP-D133p53a cells (N-terminal cell) and 100 ng/ml for D133p53a-eGFP cells (C-terminal cells). Cells were trypsinized, counted using a Counted 3 Automated Cell Counter (Thermo Fisher), and diluted to a concentration of 200,000 cells/ml. A Multidrop Combi Reagent Dispenser (ThermoFisher) was used to dispense 800 cells/well in […] of doxycycline-free media, into 1536-well black/clear bottom low base plates (AuroraMicroplates).
2. After plating cells, 23 nl of compound library, DMSO vehicle control or positive control (5-azacytidine) were transferred by Pin Tool (Wako). The plate map layout was the same for each plate: (column 1) non-doxycycline treated cells + DMSO vehicle control; (column 2) doxycycline treated cells + DMSO vehicle control baseline; (column 3) doxycycline treated cells + positive control 57.5 uM final concentration 5-azacytidine; (column 4) doxycycline treated cells + serial dilution of 5-azacytidine, 16-point 1:2 titration spanning 1.8 nM to […] final concentration; (columns 5-48) doxycycline treated cells + titration of library compounds.
3. Cells were incubated at 37 °C, 5 % CO2, 95% RH with breathable metal lid for 24h.
4-10. […] […]
Potency means the concentration at half of the fitted maximal effect.

Sequence of Cellular tumor antigen p53 (Homo sapiens) (P04637 whole entry, looked up): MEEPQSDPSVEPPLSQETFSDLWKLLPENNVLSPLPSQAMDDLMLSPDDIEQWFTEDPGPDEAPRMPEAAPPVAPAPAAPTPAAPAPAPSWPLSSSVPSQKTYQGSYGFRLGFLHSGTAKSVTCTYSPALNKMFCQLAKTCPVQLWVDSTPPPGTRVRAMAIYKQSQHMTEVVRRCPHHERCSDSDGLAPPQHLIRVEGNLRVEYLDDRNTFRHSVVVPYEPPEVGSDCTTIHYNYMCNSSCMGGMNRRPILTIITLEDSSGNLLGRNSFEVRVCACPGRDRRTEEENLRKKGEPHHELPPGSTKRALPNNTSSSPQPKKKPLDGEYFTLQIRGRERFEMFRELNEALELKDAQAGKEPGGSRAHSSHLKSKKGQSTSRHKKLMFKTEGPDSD

Row | Structure (SMILES) | GFP increase (activation) | Potency
1 | CCCN(CCC)CCc1ccc(O)c(O)c1 | -3.85% (inactive) | 
2 | CC(=O)[C@H]1CC[C@H]2[C@@H]3CC[C@H]4C[C@H](O)CC[C@]4(C)[C@H]3C(=O)C[C@]12C | -3.85% (inactive) | 
3 | O=C(O)[C@@H]1CCN1 | -4.23% (inactive) | 
4 | NC(=O)c1cc(N2CC2)c([N+](=O)[O-])cc1[N+](=O)[O-] | -7.95% (inactive) | 
5 | c1ccc2cc(CC3=NCCN3)ccc2c1 | 0.2% (inactive) | 
6 | N[C@@H](Cn1oc(=O)[nH]c1=O)C(=O)O | -2.42% (inactive) | 
7 | c1ccc(C2(c3ccccc3)CC2C2=NCCN2)cc1 (stereo not given) | 1.02% (inactive) | 
8 | CC12NC(Cc3ccccc31)c1ccccc12 (stereo not given) | -13.9% (inactive) | 
9 | COc1cc(C(O)CN)ccc1O (stereo not given) | -9.2% (inactive) | 
10 | O=C(CCCN1CCC2(CC1)C(=O)NCN2c1ccccc1)c1ccc(F)cc1 | 15% (inactive) | 
11 | c1ccc(CCCN2CCN(CCOC(c3ccccc3)c3ccccc3)CC2)cc1 | 2.37% (inactive) | 
12 | CCn1cnc2c(Nc3cccc(Cl)c3)nc(N[C@@H]3CCCC[C@@H]3N)nc21 |  | 5.36 µM (active)
13 | CC(O)(CS(=O)(=O)c1ccc(F)cc1)C(=O)Nc1ccc(C#N)c(C(F)(F)F)c1 (stereo not given) | -11.5% (inactive) | 
14 | CN1CCC(c2c[nH]c3ccc(O)cc23)CC1 | 0.541% (inactive) | 
15 | C[C@@H]1O[C@H](C[N+](C)(C)C)C[C@H]1O | -6.11% (inactive) | 
16 | O=C(O)Cc1cnc[nH]1 | 0.616% (inactive) | 
17 | NC(N)=NOCCC(N)C(=O)O (stereo not given) | -12.9% (inactive) | 
18 | NCCCP(=O)(O)O | -1.88% (inactive) | 
19 | CP(=O)(O)C1=CCNCC1 | 0.702% (inactive) | 
20 | O=C(NC1CN2CCC1CC2)c1cc2ccoc2cn1 (stereo not given) | 0.162% (inactive) | 

Row | Structure (SMILES) | GFP increase (activation) | Potency
21 | O=C1NCN(c2ccccc2)C12CCN(CC1COc3ccccc3O1)CC2 (stereo not given) | 1.8% (inactive) | 
22 | CC[C@@H](C(N)=O)N1CCCC1=O | -2.13% (inactive) | 
23 | CN1CCc2cc(O)cc3c2[C@H]1Cc1ccc(O)c(O)c1-3 | 9.67% (inactive) | 
24 | C[N+]1(C)CCN(c2ccccc2)CC1 | -10% (inactive) | 
25 | O=C1/C(=C/c2ccccc2)C[C@@]2(O)[C@H]3Cc4ccc(O)c5c4[C@@]2(CCN3CC2CC2)[C@H]1O5 |  | 21.3 µM (active)
26 | CC(=O)c1c(O)c(C)c(O)c(Cc2c(O)c3c(c(C(=O)/C=C/c4ccccc4)c2O)OC(C)(C)C=C3)c1O | -8.15% (inactive) | 
27 | S=C(NC1CCCCC1)N1CCC(c2cnc[nH]2)CC1 | -1.14% (inactive) | 
28 | NCCc1ccc(S(=O)(=O)F)cc1 | 25.5% (inactive) | 
29 | NC(=NCCC[C@H](N)C(=O)O)N[N+](=O)[O-] | -5.42% (inactive) | 
30 | NCCc1c[nH]c2ccc(C(N)=O)cc12 | 0.719% (inactive) | 
31 | C[C@]12Cc3cn4c(nc3C=C1CCC1C2CC[C@@]2(C)[C@H]1CC[C@@]2(O)C#N)nc1ccccc14 (stereo not given in full) |  | 30.1 µM (active)
32 | COc1ccc2c(c1O)-c1cccc3c1[C@@H](C2)N(C)CC3 | 9.05% (inactive) | 
33 | CCCN1CCC[C@H](c2cccc(O)c2)C1 | -10.6% (inactive) | 
34 | COc1ccc(C(CN(C)C)C2(O)CCCCC2)cc1 (stereo not given) | -15.3% (inactive) | 
35 | C[N+](C)(C)CC#CCOC(=O)Nc1cccc(Cl)c1 | 10.1% (inactive) | 
36 | CO[C@H]1CC=C2CCN3CCC4=C(CC(=O)OC4)[C@]23C1 | 6.12% (inactive) | 
37 | NCCc1ccc(O)cc1 | 0.0491% (inactive) | 
38 | CCN1C[C@@]2(COC)C3[C@@H](OC)C4[C@@H]1C3([C@@H]1C[C@]3(O)[C@H](OC(=O)c5ccccc5)[C@@H]1[C@]4(OC(C)=O)[C@@H](O)[C@@H]3OC)[C@H](OC)C[C@H]2O | -7.11% (inactive) | 
39 | C[C@H](N)CN1CCc2ccc(Br)cc21 | 6.21% (inactive) | 
40 | CNCCc1c[nH]c2ccc(O)cc12 | -4.67% (inactive) | 
